# Measurements taken from PubChem BioAssay (Tox21).
# Results filed as inconclusive are left out. Active and inactive are the calls of the source. Calls come from the whole dose curve.
# Target: Beta-2 adrenergic receptor (Homo sapiens) (UniProt P07550)
# Experiment: Adrenergic beta2 receptor (ADRB2) small molecule agonists, cell-based qHTS assay (AID 1963593)
# Details: CHO-ADRB2 cells, cAMP HTRF, 30 min; series mostly up to 92.4 µM; activation: at the top concentration
# Excerpt: National Center for Advancing Translational Sciences [NCATS]
# Division of Preclinical Innovation [DPI]
# U.S. Environmental Protection Agency [EPA]
# National Institutes of Environmental Health Sciences [NIEHS]
# National Toxicology Program [NTP]
# U.S. Food and Drug Administration [FDA]
# Beta adrenergic receptors (Beta-ARs) belong to the G-protein coupled receptor (GPCR) superfamily, includes three subtypes - beta1, beta2, and beta3. Beta1-AR is the predominant receptor subtype expressed in the heart, and beta2-AR is expressed in the kidney, lung, blood vessel and in the heart, and beta3 is found in the adipocytes. Beta1 and 2 ARs couple to Gs protein and elevate cyclic adenosine mono phosphate (cAMP), which activates protein kinase A and leads to the downstream signaling responsible for the physiological actions. Beta-AR agonists or antagonists are the most prescribed therapeutic agents for heart failure and asthma, and these were one of the first target receptors for the rational drug design. Tox21 10K compound library was screened using the cAMP-Gs dynamic assay (Cisbio Bioassays, Shelton, CT) to identify agonists/antagonists of the Gs-coupled human adrenergic, beta2 receptor (ADRB2) in the CHO-ADRB2 cell line (Codex BioSolutions, Inc. Gaithersburg, MD), which stably over-expresses ADRB2. The principle of cAMP-Gs dynamic assay is based on HTRF technology, which facilitates the fluorescence resonance energy transfer (FRET) between donor Europium cryptate and acceptor d2-labeled cAMP. The cAMP generated within cells competes with the red acceptor, d2-labled cAMP, for binding to the monoclonal anti-cAMP-cryptate (Europium donor). An increase in intracellular cAMP leads to the disruption of FRET signal, and the signal is inversely proportional to the cAMP concentration. Isoproterenol HCl (Sigma-Aldrich, St. Louis, MO) was used as a positive control in the screening.
# Tox21 Assay Protocol Summary:
# CHO-ADRB2 cells were dispensed at 1,000/well in 4uL assay medium into white/solid 1536-well plates (Greiner Bio-One North America Inc., Monroe, NC) using a Multidrop Combi dispenser (ThermoFisher Scientific, Waltham, MA). The assay plates were incubated at 37C and 5% CO2 for an overnight (18-20hr). Then positive control and test compounds dissolved in DMSO were transferred to the assay plates at 23nL using a Pintool station (Wako, San Diego, CA). Following the compound and positive control transfer, 1uL stimulation mix containing 100uM IBMX and 25uM Ro-20-1724 was added to each well of the assay plates using BioRAPTR Flying Reagent Dispenser (FRD, Beckman Coulter, Brea, CA). The assay plates were incubated at room temperature for 0.5hr. Then 2.5ul each d2-labled cAMP and anti-cAMP-cryptate solutions were added separately to each well of the assay plates using an FRD and the assay plates were incubated at room temperature for 1hr.
# % is set by controls: 0 for no effect and ±100 for the full control effect.
# Beta-2 adrenergic receptor (Homo sapiens), sequence (P07550 whole entry, looked up): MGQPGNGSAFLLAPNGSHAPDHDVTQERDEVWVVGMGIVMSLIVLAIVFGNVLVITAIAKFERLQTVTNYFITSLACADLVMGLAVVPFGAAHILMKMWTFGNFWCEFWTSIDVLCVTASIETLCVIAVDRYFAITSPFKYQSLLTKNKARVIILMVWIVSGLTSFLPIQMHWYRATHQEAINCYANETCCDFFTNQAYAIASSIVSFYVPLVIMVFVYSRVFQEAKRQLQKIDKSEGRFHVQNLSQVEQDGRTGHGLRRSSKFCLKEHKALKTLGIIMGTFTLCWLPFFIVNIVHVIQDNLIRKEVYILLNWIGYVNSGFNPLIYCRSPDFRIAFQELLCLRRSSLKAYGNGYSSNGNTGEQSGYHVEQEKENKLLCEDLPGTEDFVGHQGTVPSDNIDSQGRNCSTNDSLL
SMILES,activation,Potency
CCCCC1C(=O)NC(=O)N(C2CCCCC2)C1=O (stereo not given),-0.997% [at 42.5 µM] (inactive),–
CCCCCCCCCCCCCl,12% (inactive),–
Cc1cccc(C)c1NC(=O)CN1CCCC1=O,–,inactive
Cc1cc(Cl)ccc1N=CN(C)C,-25.4% (inactive),–
N#CC1(N=NC2(C#N)CCCCC2)CCCCC1,1.04% (inactive),–
CC[N+]1(CC)CCC(OC(=O)C(O)(c2ccccc2)c2ccccc2)C1 (stereo not given),21.7% [at 42.5 µM] (inactive),–
C=CC(C)=O,1.41% (inactive),–
Cc1ccc([N+](=O)[O-])cc1,–,inactive
O=P(O)(Oc1ccccc1)Oc1ccccc1,-7.29% (inactive),–
ClC(Cl)(Cl)c1ccccc1,-10.7% (inactive),–
NC(=O)c1cc([N+](=O)[O-])cc([N+](=O)[O-])c1,7.34% [at 42.5 µM] (inactive),–
[Cl-].[Cl-].[Cl-].[Fe+3],8.83% (inactive),–
CC(C)(C)C(O)(CCc1ccc(Cl)cc1)Cn1cncn1 (stereo not given),-84.4% (inactive),–
CNC(=O)O/N=C/C(C)(C)SC,7.97% (inactive),–
C=CCO,-23.5% (inactive),–
CCOP(=O)(OCC)Oc1ccc([N+](=O)[O-])cc1,3.45% (inactive),–
ClCc1cccnc1,5.36% (inactive),–
COP(=S)(OC)Oc1ccc([N+](=O)[O-])cc1,23.9% (inactive),–
O=C(Cc1ccccc1)c1ccccc1,11.7% (inactive),–
OCCSSCCO,-7.12% (inactive),–

SMILES,activation,Potency
CO[C@@H]1[C@H](OC(=O)NC(=O)CCl)CC[C@]2(CO2)[C@H]1[C@@]1(C)O[C@@H]1CC=C(C)C,4.33% [at 19 µM] (inactive),–
CN(C)CCO,-16.3% (inactive),–
CCCCCON=O,-1.37% (inactive),–
COP(=O)(OC)OC=C(Cl)Cl,20.9% (inactive),–
CNC(=O)Oc1cccc2ccccc12,–,inactive
N#CCCC#N,13.1% (inactive),–
Cc1cnc(C2=NC(C)(C(C)C)C(=O)N2)c(C(=O)O)c1 (stereo not given),21.6% (inactive),–
O=P(Cl)(Cl)Cl,11.1% (inactive),–
CCOP(=S)(OCC)O/N=C(\C#N)c1ccccc1,–,inactive
CCOP(=S)(OCC)Oc1nc(Cl)c(Cl)cc1Cl,14.8% (inactive),–
CCC/C=N/O,-24.7% (inactive),–
CC(O)CCO (stereo not given),–,inactive
C=CCBr,-13.4% (inactive),–
CCN(CC)C1CCCCC1,6.74% (inactive),–
Cl/C=C/Cl,–,inactive
C[C@]12CC[C@H]3[C@@H](CC[C@@]45O[C@@H]4C(O)=C(C#N)C[C@]35C)[C@@H]1CC[C@@H]2O,-10% (inactive),–
COc1ccc(O)c(C(C)(C)C)c1,-0.0727% (inactive),–
[P]#[In],25.3% (inactive),–
BrCCc1ccccc1,0.868% (inactive),–
O=C(O)C(F)(F)C(F)(F)C(F)(F)C(F)(F)C(F)(F)C(F)(F)F,3.64% (inactive),–
